Bioassay records from PubChem.
LmPK inh = LmPK (Leishmania mexicana) enzyme inhibition | Q27686 | purified LmPK, Kinase-Glo ATP luminescence, 1 h | Potency, µM (series often up to 57.5 µM), without a hit: top-dose activity change, negative = inhibition, usual class: inhibitors | 0.37% of 290,000 active; note: % is set by controls: 0 for no effect and ±100 for the full control effect
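Purified LmPK (0.1 nM) converted ADP (0.1 mM) to ATP with PEP (0.5 mM) in imidazole buffer pH 7.2 with KCl and MgCl2, 1 h at room temperature. ATP was read by Kinase-Glo luminescence; data normalized to uninhibited and no-enzyme controls.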
RE007 growth inh = less growth of the S. pombe RE007 Vpr strain | S. pombe RE007 Vpr strain, BacTiter-Glo ATP luminescence, 24 h | Potency, µM (highest dose often 92.2 µM), for the others: at the top dose activity change, negative = less growth, most hits filed as inhibitors | 0.21% of 360,000 active | AID 651644; active = well fitted falling curve with a large enough effect; inconclusive = small, poorly fitted or top-dose-only effect; inactive = no such curve, though single readings can be large or run the other way; note: % is set by controls: 0 for no effect and ±100 for the full control effect; nearly all actives have a fitted effect of over 50% in size
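Fission yeast RE007 carrying one integrated HIV-1 vpr copy, seeded at OD 0.01 in PMG+AL medium with 23 nL pinned compound. Grown 24 h at 30 degrees; viability read by BacTiter-Glo luminescence after 5 min.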
TbPYK inhibitor = inhibitors of Trypanosoma brucei pyruvate kinase; TbPYK enzyme, Kinase-Glo Plus ATP luminescence, 45 min; Potency, µM (titrated, usually from 76.8 µM), without a hit: at the top dose activity, negative = inhibition, most hits filed as inhibitors; 0.12% of 410,000 active; AID 624173; note: % is set by controls: 0 for no effect and ±100 for the full control effect; nearly all actives have a fitted effect of over 50% in size
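T. brucei PYK with substrate was exposed to pin-transferred compounds across a concentration series, then started with 130 uM ADP (final). After 45 min at room temperature, Kinase-Glo Plus luminescence was read, normalized and curve-fitted.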
FBPA Giardia inh = Giardia lamblia aldolase inhibition; Potency, µM (top dose mostly 59.6 µM), for the others: at the highest dose activity, negative = inhibition, most hits filed as inhibitors; 0.71% of 290,000 active; AID 2451; purified Giardia FBPA; A8B2U2; note: % is set by controls: 0 for no effect and ±100 for the full control effect; nearly all actives have a fitted effect of over 55% in size
Target sequence (A8B2U2 whole entry, looked up): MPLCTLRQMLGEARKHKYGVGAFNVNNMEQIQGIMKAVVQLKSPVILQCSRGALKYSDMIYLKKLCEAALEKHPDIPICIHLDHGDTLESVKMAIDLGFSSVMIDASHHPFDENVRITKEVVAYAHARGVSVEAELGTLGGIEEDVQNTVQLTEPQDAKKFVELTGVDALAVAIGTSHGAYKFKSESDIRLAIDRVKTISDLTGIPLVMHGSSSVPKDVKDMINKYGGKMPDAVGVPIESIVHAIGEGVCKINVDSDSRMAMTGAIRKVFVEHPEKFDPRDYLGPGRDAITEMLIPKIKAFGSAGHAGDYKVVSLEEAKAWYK
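40 nM FBPA preincubated 10 min at RT with compound (up to 57.5 uM final), then substrate plus GAPDH/TPI/NAD/arsenate coupling and diaphorase/resazurin added. Fluorescence read after 20 min at RT, 525/598 nm.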
NS1 function inh = influenza NS1 inhibition; 0.4% of 270,000 active; Potency, µM (doses to about 46.1 µM), inactives show top-dose activity, positive = more growth; calls by dose curve; note: actives are rising curves; nearly all actives have a fitted effect of over 50% in size
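In this qHTS, NS1 from influenza A is expressed in budding yeast, where it slows growth. Cells are switched from glucose to 2% galactose medium (pH 6.0, -URA), treated with compound, and growth recovery is read at OD600.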
Sm TGR inh = inhibitors of Schistosoma mansoni thioredoxin glutathione reductase; purified TGR, DTNB reduction, TNB absorbance 405 nm; Potency, µM (titrated, usually from 114 µM), for the others: top-dose activity change, negative = inhibition, usual class: inhibitors; 3% of 360,000 active; note: % is set by controls: 0 for no effect and ±100 for the full control effect; nearly all actives have a fitted effect of over 60% in size
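First, TGR (20 nM dispensed) and NADPH were mixed with compound. Second, a 15 min room-temperature incubation followed. Third, further NADPH and then DTNB were added to start the reaction. Finally, TNB absorbance was monitored kinetically.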
Starred values were filed as active, the others as inactive; ? = inconclusive; / = no result given; [ ] = remark or other dose. A selection: hits, their analogues and other compounds. The true share with any hit is near 3.5%. Unless noted, calls come from the whole dose curve; as a rule, active = well fitted curve in the direction sought with a large enough effect; inconclusive = small, poorly fitted or top-dose-only effect, or another doubt; inactive = no such curve, though single readings can be large; an effect the other way counts as inactive or inconclusive. Potency is the fitted concentration of half-maximal effect.

SMILES | LmPK inh | RE007 growth inh | TbPYK inhibitor | FBPA Giardia inh | NS1 function inh | Sm TGR inh
Cc1ccc(NC(=O)Cn2c(=O)n(CC3CCC(C(=O)NC(C)C)CC3)c(=O)c3sccc32)cc1 (stereo not drawn) | / | / | -17% | / | / | 23%
CCn1c(SCC(=O)c2ccc(Cl)cc2)nnc1-c1ccoc1C | 0% | -16% | -21% | -13% | -31% | 25µM*
Cc1cc(=O)[nH]c(N/N=C/c2cc(C)n(-c3ccccc3)c2C)n1 | -21% | 4% | -2% | -12% | 10% | 32µM*
CCOC(=O)N[C@H](Cc1c[nH]c2ccccc12)C(=O)Nc1cccc(Cl)c1 | / | / | 1% | / | / | 1%
C=Cc1ccc(Cn2c(C(=O)O)c(CNCc3cc(OC)ccc3OC)c3ccc(C)cc32)cc1 | / | / | 4% | / | / | 3%
O=C(N/N=C\C=C\c1ccc([N+](=O)[O-])o1)c1cccs1 | 1% | -10% | 1% | -18% | -45% | 10µM*
Cc1ccc(-c2cc(C(=O)N/N=C/c3ccc([N+](=O)[O-])o3)c3ccccc3n2)o1 | -5% | -16% | -12% | / | -5% | 40µM*
CCOc1cccc(/C(O)=C2/C(=O)C(=O)N(CCN3CCOCC3)C2c2cccnc2)c1 (stereo not drawn) | 8% | -7% | 2% | -6% | 8% | -30%
CCCOc1ccc(N2C(=O)CC(NCC#N)C2=O)cc1 (stereo not drawn) | -11% | 4% | -1% | 7% | 6% | 1%
Cc1ccc(CNC(=O)C(=O)NCC(c2cccs2)S(=O)(=O)c2cccs2)cc1 (stereo not drawn) | / | / | 1% | / | / | 22µM*
C#CC[N+]1(CC#Cc2ccc(C#CC[N+]3(CC#C)CCOCC3)cc2)CCOCC1 | 7% | -10% | -3% | -4% | 4% | 0%
OC[C@@H](O)[C@H](O)C(/C=N/Nc1ccccc1)=N\Nc1ccccc1 | 3% | 114% | -8% | -15% | -7% | 20µM*
CNc1c(NS(=O)(=O)c2ccc(Cl)s2)c(=O)oc2ccccc12 | 1% | 21% | -4% | -3% | 6% | 1%
Cc1nnc(N/N=C/c2cc([N+](=O)[O-])c(N3CCC(C)CC3)cc2N2CCC(C)CC2)n1N | 6% | 6% | 1% | 10µM* | -72% | ?
CCC1CCc2c(sc(NC(=O)C3c4ccccc4Oc4ccccc43)c2C#N)C1 (stereo not drawn) | / | / | -3% | / | / | 55%
CC[C@H](C)/C=C(C)/C=C/C1=CC2=CC(=O)[C@]3(C)OC(=O)[C@@H](C(C)=O)[C@@H]3C2=CO1 | -2% | 13% | 1% | -21% | 4% | 14µM*
C=CCSc1nnc2c(n1)OC=Nc1ccccc1-2 | 25µM* | ? | -3% | -16% | -75% | ?
COc1cc(/C=C2\C(=O)ON=C2c2ccccc2)cc(Br)c1O | -7% | -23% | 1% | -20% | 6% | 1.6µM*
COC(=O)C1=C(C)NC(COC(N)=O)=C(C(=O)OC(C)C)C1c1cccc(Cl)c1Cl (stereo not drawn) | / | / | 2% | / | / | /
Cc1cccc2nc(=S)n(C(=O)c3ccco3)n12 | 13µM* | -22% | -20% | 0% | 14% | 22µM*
Oc1ccc(O)c(-c2cnns2)c1 | -5% | 0% | -5% | -3% | 17% | 79µM*
Cc1cccc(NC(=O)CN2C(=O)N/C(=C/c3cc(C)n(-c4ccncc4)c3C)C2=O)c1 | 5% | 4% | -9% | -4% | 18% | 2%
O=C(CSc1nnc(Cc2ccccc2)n1Cc1ccccc1)NCc1ccco1 | 6% | -7% | 2% | 5% | 6% | -33%
CCCN(CC(=O)Nc1ccccc1OC)Cc1c(O)ccc2ccccc12 | 0% | -4% | 3% | -14% | 9% | 2µM*
Cc1nc(-c2ccc(-n3nncc3-c3ccco3)cc2)cs1 | -3% | -15% | -6% | -4% | -7% | 50µM*
SMILES | LmPK inh | RE007 growth inh | TbPYK inhibitor | FBPA Giardia inh | NS1 function inh | Sm TGR inh
O=C(NC(=S)Nc1ccccc1Br)c1ccc2c(c1)OCO2 | 6% | 2% | 2% | / | 9% | 14µM*
FC(F)(F)c1nc(SCc2ccc(Cl)cc2)n[nH]1 | / | / | / | / | -6% | /
CC[N+]1(C)CCC(O)(c2ccc(OC)cc2)C(C(=O)c2ccc(OC)cc2)C1 (stereo not drawn) | / | 40µM* | -11% | / | / | /
Cc1cc(C)cc(NC(=O)Cn2cc3c(n2)CCCCC3)c1 | 8% | / | / | 15% | -15% | 1%
O=C(NCc1ccccc1)C1=C[C@H](c2ccc(Br)cc2)C[C@H](OCc2ccc(CO)cc2)O1 | 1% | -7% | -6% | -12% | ? | -13%
O=c1cc(CCl)nc2sc3ccccc3n12 | -3% | -18% | 6% | 3% | / | 40µM*
COc1ccc(C2=CC(c3ccc(F)cc3)n3ncc(C(=O)Nc4ccc(C)cc4)c3N2)cc1 (stereo not drawn) | / | / | 2% | / | / | 27%
CCOC(=O)c1ccc2ncc(C(=O)OCC)c(NCCCN3CCOCC3)c2c1 | 3% | -21% | -14% | 0% | -15% | ?
Cc1ccc(NCC(=O)c2ccccc2)cc1Cl | -8% | 4% | -16% | -1% | -16% | -7%
COc1ccc(NC(=O)CC(C)=O)c(OC)c1 | -1% | / | -3% | -2% | 5% | 10%
Cc1oc2c(c1C(=O)N1CCC(C)CC1)C(=O)c1ccccc1C2=O | -2% | -7% | 0% | ? | 0% | -19%
Cc1cccc(CS(=O)(=O)c2nnc([C@H](Cc3ccccc3)NC(=O)OC(C)(C)C)o2)c1 | 8% | -20% | -9% | -7% | -42% | 1.8µM*
Cc1ccc(C(=O)c2sc(Nc3ccccc3)c(S(=O)(=O)c3ccccc3)c2N)c(C)c1 | / | / | 3% | / | / | 5%
CCOC(=O)c1cc2c(=O)n3ccccc3nc2n(Cc2ccco2)c1=NC(=O)c1cccc(C)c1 | / | / | -3% | / | / | -31%
CCN(CC)C(=O)c1cnn(-c2ccc(F)cc2)c1-n1cccc1 | / | / | -2% | / | / | -4%
CCCn1c(SCC(=O)NC(=O)NCc2ccco2)n[nH]c1=O | -13% | / | / | -15% | -5% | 40µM*
Cc1cnc(CNC(=O)CC2C(=O)NCCN2Cc2ccccc2C(F)(F)F)cn1 (stereo not drawn) | 1% | 5% | 2% | / | 7% | 11µM*
N=C1/C(=C\c2coc3ccccc3c2=O)C(=O)N=C2SC(c3ccncc3)=NN12 | -4% | 14µM* | -23% | 1% | -75% | 0%
CCCC12CN3CC(CCC)(CN(C1)C3c1c(C)[nH]c(=O)[nH]c1=O)C2=O (stereo not drawn) | / | / | -5% | / | / | 3%
Cc1ccc(N/C=C/c2onc(C)c2[N+](=O)[O-])cc1 | -14% | -6% | 0% | 1% | -11% | 4%
